According to PubChem BioAssay AID1903 (Southern Research Specialized Biocontainment Screening …, 2009):
Where “and” joins values, the source holds several entries; their conditions need not be identical. Identical values can stand only once. In all, about 310,000 compounds went through this assay and about 1,200 (0.39%) were called active. The rule behind the calls is not given here. Not all results are given here. Results with a measured potency or affinity are listed apart.

Target: Large T antigen (Simian virus 40) (UniProt P03070)
Sequence (P03070 whole entry, looked up): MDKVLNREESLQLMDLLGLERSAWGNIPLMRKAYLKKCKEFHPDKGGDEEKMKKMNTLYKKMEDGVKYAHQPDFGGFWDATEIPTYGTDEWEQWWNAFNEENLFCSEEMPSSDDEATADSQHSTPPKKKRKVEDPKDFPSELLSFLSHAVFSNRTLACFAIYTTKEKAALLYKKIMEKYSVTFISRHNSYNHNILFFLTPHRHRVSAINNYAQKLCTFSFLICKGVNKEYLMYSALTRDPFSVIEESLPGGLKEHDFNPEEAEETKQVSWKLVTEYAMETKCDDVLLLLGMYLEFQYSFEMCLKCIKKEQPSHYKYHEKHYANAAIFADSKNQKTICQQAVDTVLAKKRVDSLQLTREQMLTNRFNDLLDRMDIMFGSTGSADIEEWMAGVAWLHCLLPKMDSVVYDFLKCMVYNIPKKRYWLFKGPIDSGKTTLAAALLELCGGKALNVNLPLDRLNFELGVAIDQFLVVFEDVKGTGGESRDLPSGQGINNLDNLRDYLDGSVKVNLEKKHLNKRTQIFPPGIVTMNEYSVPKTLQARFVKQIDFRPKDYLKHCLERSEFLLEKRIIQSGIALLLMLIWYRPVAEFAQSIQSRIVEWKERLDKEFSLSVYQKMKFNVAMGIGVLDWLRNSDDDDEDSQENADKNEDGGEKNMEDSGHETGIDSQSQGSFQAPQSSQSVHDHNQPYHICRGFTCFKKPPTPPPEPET
Experiment: SV40 large T antigen inhibitors, biochemical (AID 1903)
Conditions: SV40 large T antigen ATPase/helicase inhibition assay; at 20 µM; active compounds read high

inhibition, inactive:
COc1ccc(NC(=O)CCNC(C)=O)cc1NS(=O)(=O)c1ccc(F)cc1 3.53%
CCc1ccccc1NC(=O)CNC(=O)CCc1nc2sc3c(c2c(=O)[nH]1)CCCC3 24.8%
Cc1cccc(C)c1N=Nc1c(C)cc(O)cc1C 12.6%
Cc1ccccc1C1N(c2nccs2)C(=O)C2CCCN21 (configuration not stated) 12.4%
CCN(c1ccccc1)S(=O)(=O)c1cc(CN2C(=O)c3cccnc3C2=O)ccc1OC 13.8%
Cc1ccc(CNC(=O)/C=C/c2ccc(S(=O)(=O)N3CCOCC3)cc2)cc1 3.26%
NS(=O)(=O)c1cc(C(=O)OCC(=O)c2ccccc2)c(Cl)cc1Cl 2.42%
NCCCC[C@H](NC(=O)C1CCNCC1)c1nnc([C@@H](N)Cc2ccc(O)cc2)o1 2.89%
COc1ccc(N=C2NC(=O)/C(=C/c3ccc(O)c(OC)c3)S2)cc1 28.3%
O=C1N/C(=C/c2ccco2)C(=O)N1Cc1ccccc1F 11.4%
COc1ccc(C=C2C(=O)c3ccccc3C2=O)cc1O 36.2%
COc1cc(/C=C2\C(=O)N(C)C(=S)N2C)ccc1O 17.2%
COc1cc(/C=C2\NC(=S)N(C)C2=O)ccc1OCc1ccccc1F 15.8%
COc1cc(/C=C2/SC(=Nc3ccc(O)cc3)NC2=O)ccc1O 37.7%
COc1cc(C=C2C(=O)c3ccccc3C2=O)cc(OC)c1OC 6.63%
COC(=O)C1=C(C)N(CCc2ccccc2)C(=O)/C1=C\c1ccco1 10.5%
Cc1ccc(NC(=O)C2CCCN(c3nccc(C)n3)C2)c(C)c1 (configuration not stated) 4.92%
Cc1sc2nc(CSCC(=O)Nc3c(F)cccc3F)[nH]c(=O)c2c1C 6.91%
COc1ccc(C(=O)Nn2c(C)nc3ccccc3c2=O)cc1OC -1.86%
Cc1ccc(NC(=O)CSc2ccc3nnc(CCNC(=O)c4ccccc4)n3n2)c(C)c1 9.38%
O=C(c1ccccc1F)N1CCN(C2CCC(c3ccccc3)CC2)CC1 (configuration not stated) 18.6%
CC(C)(C)C(=O)NC(=O)Nc1ccccc1C(F)(F)F 2.7%
COC(=O)c1ccc(NC(=O)C2CCCN(S(C)(=O)=O)C2)cc1 (configuration not stated) 3.57%
C=CCCN(C1CCCC1)S(=O)(=O)c1ccccc1Br 10.4%
O=C(Nc1nc2ccc(Cl)cc2s1)[C@@H]1CCCN1C(=O)c1cccs1 -3.98%
CCOC(=O)C1=C(C)N(c2ccc(OC)cc2)C(=O)/C1=C\c1ccc(O)c(OCC)c1 28.2%
CCOC(=O)C1=C(C)N(c2ccc(C)cc2)C(=O)/C1=C\c1ccc(O)c(OC)c1 33.5%
Cc1c(N2C(=O)/C(=C\c3cccc4ccccc34)SC2=S)c(=O)n(-c2ccccc2)n1C 9.9%
CCOc1cc(/C=C2\C(=O)N(CCc3ccc(OC)c(OC)c3)C(C)=C2C(=O)OC)ccc1O 22.8%
Cc1c(N2C(=O)/C(=C/c3ccccc3)SC2=S)c(=O)n(-c2ccccc2)n1C 14.5%
COC(=O)C1=C(C)N(Cc2ccc(C)cc2)C(=O)/C1=C\c1ccc(O)c(OC)c1 11.5%
Cc1[nH]c(=O)[nH]c(=S)c1C(=O)Nc1ccc(Cl)c(Cl)c1 -9.05%
CC1(C(=O)O)CCC(C(=O)Nc2ccc(F)cc2)C1(C)C (configuration not stated) 17.4%
O=C1c2ccccc2S(=O)(=O)N1CCOc1ccc(F)cc1 6.69%
CCOc1ccc(CCNC(=O)COC(=O)C2=NNC(=O)CC2)cc1OCC 12.5%
COc1ccc2c(c1)C1CC(C)(NC(=O)C1S(=O)(=O)c1ccc(F)cc1)O2 (configuration not stated) 22.9%
CCOC(=O)c1ccccc1NC(=O)c1cccc2c1C(=O)N(C1CCN(C(=O)OCC)CC1)C2 5.81% and 1.24%
CC[N+](C)(C)CCN(Cc1ccc(Cl)cc1)c1ccccn1 19.1%
COc1ccc(CN(CCN(C)C)c2ccccn2)cc1 11.2% and 4.35%
O=c1[nH]cc(N(CCO)CCO)c(=O)[nH]1 15.6%
O=C(/C=C/c1ccccc1)OCC(=O)N1CCN(c2ccccc2)CC1 8.9%
Cc1onc(C(=O)NCc2cccs2)c1[N+](=O)[O-] -0.94%
NC1=NC(=O)CC(C(=O)NCCc2ccccc2)S1 (configuration not stated) 13.9%
C/C(Nc1ccc(Cl)cc1)=C(/C#N)C(N)=O -6.59%
N#CC(C(=O)Nc1ccc(Cl)cc1)=C1Nc2ccccc2N1 -0.845%
CCc1cc(C(=O)c2ccccc2OC)c(N)s1 12.7%
CCCCOC(=O)/C=C/c1ccc(OC(=O)OC)c(OC(=O)OC)c1 15.3%
COC(=O)/C=C/c1ccc2c(c1)OCO2 -5.42%
CCOc1ccc(NC(=S)N(Cc2ccc(Cl)cc2)Cc2ccco2)cc1 2.54%
O=C(CS(=O)(=O)Cc1ccccc1)N1CCc2ccccc2C1 9.06%
O=C1N=C(N2CCCC2C(=O)O)S/C1=C\c1ccco1 (configuration not stated) 3.04%
CCCSC1=N/C(=C\C=C\c2ccco2)C(=O)S1 73%
Cc1ccc(N=C2NC(=O)/C(=C/C=C/c3ccco3)S2)cc1 21.2%
O=C(CN1C(=O)S/C(=C\c2ccc(O)cc2)C1=O)c1ccccc1 16.6%
NN1C(=O)/C(=C\c2ccco2)SC1=S 45.2%
O=C1N=C(N2CCN(c3ccccc3)CC2)S/C1=C/c1ccco1 12.4%
O=C1N=C(N2CCN(c3ccccc3)CC2)S/C1=C\c1ccco1 31.4%
O=C1/C(=C\c2ccc(O)cc2)SC(=S)N1Cc1ccccc1 7.6%
COc1ccccc1-c1noc(CCCC(=O)NC2CCCCC2)n1 29.8%
Cc1cc(C=O)c(C)n1-c1ccc(N2CCOCC2)c([N+](=O)[O-])c1 5.88%
O=C(COC(=O)c1nc(Cl)ccc1Cl)NCCc1ccccc1 -0.66%
CCc1ccc(/C=C2/Sc3ccccc3N(CC(=O)NCC3CCCO3)C2=O)cc1 (configuration not stated) 3.57%
Cc1ccc(NC(=O)N2CCC(C(=O)c3ccc(F)cc3)CC2)cc1 3.7%
CCOC(=O)Cn1c(=NC(=O)CN2C(=O)CCC2=O)sc2cc(S(N)(=O)=O)ccc21 11.6%
COc1ccc(C(CNc2ccc(S(=O)(=O)N3CCCC3)cc2[N+](=O)[O-])N2CCCC2)cc1 (configuration not stated) 0.85%
O=C(C1CCCN(Cc2ccccc2F)C1)N1CCCC1 (configuration not stated) -1.92%
CC1CN(c2nc3c(c(=O)n(C)c(=O)n3C)n2Cc2c(Cl)cccc2Cl)CC(C)O1 (configuration not stated) -0.38%
CN(C)S(=O)(=O)c1cccc(NC(=O)COC(=O)COc2ccccc2[N+](=O)[O-])c1 8.43%
CC(=O)C1=C(C)Nc2ncnn2C1c1cccc(Br)c1 (configuration not stated) 4.82%
Cn1c(C(=O)NCCOc2ccccc2Cl)cc(=O)n(C)c1=O 3.15%
COc1cc2c(cc1/C=C/C(=O)O)OC(C)C2 (configuration not stated) -5.46%
CC(C)(O)[C@H]1Cc2cc3ccc(=O)oc3cc2O1 -9.56%
CCCc1ccc(S(=O)(=O)N/N=C\c2ccc3c(c2)OCO3)cc1 10.3%
Cc1ccc(S(=O)(=O)NCC(=O)Nc2cccc([N+](=O)[O-])c2)cc1 1.03%
Cc1onc(-c2c(Cl)cccc2Cl)c1/C(N)=N/OC(=O)C(C)(C)C 7.65%
CCC(C)/C=C/C1=CC2=C(Cl)C(=O)C3(C)OC(=O)C(C(=O)C(C)C(C)O)C3C2=CO1 (configuration not stated) 12.9%
COC(=O)CCC(=O)OC1(C)C(=O)C2=COC(c3ccc(OC)cc3)=CC2=C(Br)C1=O (configuration not stated) 50.8%
CC[C@H](C)/C=C(C)/C=C/C1=CC2=CC(=O)[C@]3(C)OC(=O)[C@@H](C(C)=O)[C@@H]3C2=CO1 18%
O=C(CSc1nc(-c2ccccc2)c(-c2ccccc2)o1)N1CCOCC1 4.01%
O=C(CNC(=O)c1ccc(Cl)cc1Cl)OCc1nnc(-c2ccccc2)o1 15.1%
CC1(C)CC(=O)c2sc(NC(=O)C3COc4ccccc4O3)nc2C1 (configuration not stated) 4.75%
O=C(C1CCN(S(=O)(=O)c2cccs2)CC1)N1CCCCC1 13.9%
Cc1cc(C)c2c(CN3CCN(C)CC3)cc(=O)oc2c1 -0.86%
Cc1cc(C)c2c(CN3CCCCC3)cc(=O)oc2c1 20.4%
COC1CCN(C(=O)CC2C(=O)NCCN2CC(C)(C)C)CC1 (configuration not stated) -3.7%
O=C(CC12CC3CC(CC(C3)C1)C2)Nc1nncs1 12.5%
COc1ccc(NC(=O)CCc2c(C)nc3nc(C)nn3c2C)cc1 -3.06%
O=C(c1cc2ccccc2oc1=O)N1CCN(S(=O)(=O)c2ccccc2)CC1 18.2%
O=C1NC(=S)N/C1=C/c1cc2c(cc1[N+](=O)[O-])OCO2 3%
O=C1NN(c2ccccc2)C(=O)/C1=C\c1ccc2c(c1)OCO2 18%
O=C(CCN1C(=O)/C(=C/C=C/c2ccccc2)SC1=S)Nc1nc2ccccc2s1 9.79%
Cc1ccccc1NC(=O)c1ccc2c(c1)CCN2S(C)(=O)=O 11.3%
